# Laboratory results from PubChem BioAssay AID1645838 (ICCB-Longwood Screening Facility, Harvard Medical School, 2021).
# Where “and” joins values, the source holds several entries; their conditions need not be identical. Equal values may be shown once. Out of some 2,000 compounds screened, about 100 (5%) were called active. Rule as the data show it: active = z-score above about 2; inactive = the rest. Shown is part of a subset that was picked to be rich in actives.
# Experiment: supercomplex reporter luminescence per Hoechst cell count – Hoechst nuclei count (AID 1645838);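 also: control cybrid cells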;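 as to z-score: higher means more mitochondrial supercomplex formation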
# Conditions: Cells, luminescence/Hoechst cell count ratio; for z-score: stronger effect = higher value; for cell count: measured here: cell number, Hoechst nuclei count; for outcome: library stock 10 mM
# [1] = library stock concentration (final well concentration not given) 46 uM
# [2] = library stock concentration (final well concentration not given) 278 uM
# [3] = library stock concentration (final well concentration not given) 1.67 mM
# [4] = library stock concentration (final well concentration not given) 10 mM
# [5] = library stock concentration (final well concentration not given) 80 uM
# [6] = library stock concentration (final well concentration not given) 400 uM
# [7] = library stock concentration (final well concentration not given) 2 mM
compound,measurement,setting,value
CC=C(C)C(=O)OC1C(C)=C[C@]23C(=O)C(C=C(CO)C(O)[C@]12O)C1C(CC3C)C1(C)C (some centres undefined),z-score,[1],1.37 (inactive)
same,z-score,[2],1.94 (inactive)
same,z-score,[3],1.83 (inactive)
same,z-score,[4],1.83 (inactive)
same,cell count,[1],6280
same,cell count,[2],6170
same,cell count,[3],6240
same,cell count,[4],5670
CCCCCCCCCCCCCCCC(=O)NC[C@@H](C)O,z-score,,-0.297 (inactive)
same,cell count,,5690
CCCCC/C=C\C=C1\C(=O)CC[C@@H]1C/C=C\CCCC(=O)O,z-score,,-0.163 (inactive)
same,cell count,,5580
COc1ccc(C(=O)O)cc1,z-score,[5],-0.451 (inactive)
same,z-score,[6],-0.128 (inactive)
same,z-score,[7],-0.287 (inactive)
same,z-score,[4],-0.368 (inactive)
same,cell count,[5],6090
same,cell count,[6],5780
same,cell count,[7],5670
same,cell count,[4],5840
COc1ccc(C(=O)CC2(O)C(=O)Nc3c(Cl)ccc(Cl)c32)cc1 (centres undefined),outcome,,inactive; censored for cell count
same,z-score,[1],-0.53 (inactive)
same,z-score,[2],0.329 (inactive)
same,z-score,[3],3.41 (active)
same,cell count,[1],7260
same,cell count,[2],5870
same,cell count,[3],2920
COc1ccc(C(=O)C(=O)c2ccc(OC)cc2)cc1,z-score,[5],-0.606 (inactive)
same,z-score,[6],-0.661 (inactive)
same,z-score,[7],-0.561 (inactive)
same,z-score,[4],-0.758 (inactive)
same,cell count,[5],5520
same,cell count,[6],5760
same,cell count,[7],5480
same,cell count,[4],5880
CCCCCCCCCCCCC(O)C(=O)O (centres undefined),z-score,,-0.554 (inactive)
same,cell count,,5820
CCCCC[C@@H](O)/C=C/[C@@H]1[C@@H](C/C=C\CCCC(=O)O)[C@@H](O)C[C@H]1O,z-score,,-0.443 (inactive)
same,cell count,,5100
CCCCC[C@H](O)CC[C@H]1[C@H](O)CC(=O)[C@@H]1CCCCCCC(=O)O,z-score,,0.391 (inactive)
same,cell count,,5410
CCCCC[C@H](O)/C=C/[C@H]1C(=O)C=C[C@@H]1C/C=C\CCCC(=O)O,z-score,,-0.0566 (inactive)
same,cell count,,4900
NCCCCN(Cc1nc2ccccc2[nH]1)C1CCCc2cccnc21 (centres undefined),z-score,[5],-0.0283 (inactive)
same,z-score,[6],0.157 (inactive)
same,z-score,[7],0.36 (inactive)
same,z-score,[4],2.01 (active)
same,cell count,[5],5890
same,cell count,[6],5860
same,cell count,[7],5630
same,cell count,[4],3290
CCCCC[C@@](C)(O)/C=C/[C@@H]1[C@@H](C/C=C\CCCC(=O)OC)[C@@H](O)C[C@H]1O,z-score,,-0.104 (inactive)
same,cell count,,5030
CCCCC[C@H](O)/C=C/[C@@H]1c2cc(CCCCC(=O)O)n(-c3ccccc3)c2C[C@H]1O,z-score,,-1.31 (inactive)
same,cell count,,6120
COc1cc2nccc(Oc3ccc(NC(=O)Nc4cc(C)on4)c(Cl)c3)c2cc1OC,outcome,,inactive; censored for cell count
same,z-score,[5],-0.536 (inactive) and -0.288 (inactive)
same,z-score,[6],-0.724 (inactive) and -0.129 (inactive)
same,z-score,[7],-1.01 (inactive) and -0.967 (inactive)
same,z-score,[4],5.93 (active)
same,cell count,[5],4520 and 5260
same,cell count,[6],4890 and 4760
same,cell count,[7],4710 and 4870
same,cell count,[4],1710
COc1cc(OC)c(NC(=O)Nc2cc(C)on2)cc1Cl,z-score,[5],-0.669 (inactive)
same,z-score,[6],-0.368 (inactive)
same,z-score,[7],-0.584 (inactive)
same,z-score,[4],-0.574 (inactive)
same,cell count,[5],6520
same,cell count,[6],5740
same,cell count,[7],6660
same,cell count,[4],5990
COC(=O)C(CCSC)NC(=O)c1ccc(NCC(N)CS)cc1-c1ccccc1 (centres undefined),z-score,[5],-0.72 (inactive)
same,z-score,[6],-0.795 (inactive)
same,z-score,[7],-0.715 (inactive)
same,z-score,[4],-1.02 (inactive)
same,cell count,[5],6120
same,cell count,[6],6350
same,cell count,[7],6090
same,cell count,[4],5780
COc1ccc2c(c1)CN(C)CCS2,z-score,[5],-0.906 (inactive)
same,z-score,[6],-0.795 (inactive)
same,z-score,[7],-1.04 (inactive)
same,z-score,[4],-1.49 (inactive)
same,cell count,[5],6210
same,cell count,[6],6190
same,cell count,[7],6290
same,cell count,[4],6260
CCCCC[C@H](O)/C=C/[C@H]1C(=O)C[C@H](O)[C@@H]1C/C=C\CCCC(=O)NC(CO)CO,z-score,,1.15 (inactive)
same,cell count,,4420
CCCCC/C=C\C/C=C\C/C=C\C/C=C\CCCC(=O)NC[C@]1(C)CCC[C@]2(C)c3ccc(C(C)C)cc3CC[C@@H]12,z-score,,-0.12 (inactive)
same,cell count,,4820
CCC(C)(C)C(=O)OC1CC(C)C=C2C=CC(C)C(CCC3CC(O)CC(=O)O3)[C@H]21 (some centres undefined),z-score,[5],-0.332 (inactive)
same,z-score,[6],-0.176 (inactive)
same,z-score,[7],-0.124 (inactive)
same,z-score,[4],3.34 (active)
same,cell count,[5],6550
same,cell count,[6],6140
same,cell count,[7],6050
same,cell count,[4],2650
CCCCCCNC(=O)Nc1ccc(S(=O)(=O)Nc2ccc(CCNCC(O)COc3ccc(O)cc3)cc2)cc1 (centres undefined),z-score,[5],-0.212 (inactive)
same,z-score,[6],0.0631 (inactive)
same,z-score,[7],-0.344 (inactive)
same,z-score,[4],0.114 (inactive)
same,cell count,[5],5240
same,cell count,[6],4980
same,cell count,[7],5190
same,cell count,[4],4950
N#Cc1cccc(C#N)c1-c1nc2c3ccccc3c3cc(Cl)ccc3c2[nH]1,z-score,[1],-0.238 (inactive)
same,z-score,[2],-0.156 (inactive)
same,z-score,[3],-0.196 (inactive)
same,z-score,[4],0.519 (inactive)
same,cell count,[1],6980
same,cell count,[2],6500
same,cell count,[3],7350
same,cell count,[4],6120
COc1ccccc1Oc1ccc(N(Cc2cccnc2)S(=O)(=O)CC(F)(F)F)cc1,z-score,[1],0.268 (inactive)
same,z-score,[2],-0.0606 (inactive)
same,z-score,[3],2 (active)
same,z-score,[4],0.543 (inactive)
same,cell count,[1],6460
same,cell count,[2],6750
same,cell count,[3],6250
same,cell count,[4],5860
